According to PubChem BioAssay:

Experiments:
[1] = inhibitors of PAF-induced NFkB signaling in CF airway cells, dose response, cell-based, uHTS hits, panel, cytotoxicity readout (AID 624344); conditions: CF bronchial epithelial cells, PAF-induced NFkB reporter inhibition, with PAF, run 1; at 79 µM (top of the series)
[2] = as above; conditions: CF bronchial epithelial cells, PAF-induced NFkB reporter inhibition, with PAF, run 2; at 79 µM (top of the series)
[3] = biological target: Tumor necrosis factor receptor superfamily member 10B (Homo sapiens) (UniProt O14763); assay: caspase-8 TRAIL sensitization, hit retest, confirmation, cell-based, NB7+caspase-8, with/without TRAIL, luminescence panel (AID 651596); conditions: NB7 neuroblastoma + caspase-8, TRAIL sensitization, luminescence viability, with TRAIL, mean of runs, at 10 µM, stronger effect = higher value
Sequence of Tumor necrosis factor receptor superfamily member 10B (Homo sapiens) (O14763 whole entry, looked up): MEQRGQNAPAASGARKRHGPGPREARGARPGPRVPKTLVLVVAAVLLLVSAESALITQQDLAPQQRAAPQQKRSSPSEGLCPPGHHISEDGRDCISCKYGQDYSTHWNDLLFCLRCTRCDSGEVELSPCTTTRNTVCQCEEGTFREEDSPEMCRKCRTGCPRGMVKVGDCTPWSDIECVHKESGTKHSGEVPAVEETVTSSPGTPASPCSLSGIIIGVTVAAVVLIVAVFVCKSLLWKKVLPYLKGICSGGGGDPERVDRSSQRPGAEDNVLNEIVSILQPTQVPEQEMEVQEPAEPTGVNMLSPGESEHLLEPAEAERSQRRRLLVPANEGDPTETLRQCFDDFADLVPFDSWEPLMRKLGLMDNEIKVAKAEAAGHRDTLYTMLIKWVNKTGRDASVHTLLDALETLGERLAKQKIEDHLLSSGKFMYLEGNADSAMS

[4] = as above; conditions: NB7 neuroblastoma + caspase-8, without TRAIL, luminescence viability, without TRAIL, mean of runs, at 10 µM

Compound: CCCCn1nnnc1C(CCc1ccccc1)N1CCC(n2c(=O)[nH]c3ccccc32)CC1 (stereo not given)
- inhibition [1]: 89.5%
- inhibition [2]: 93%

Compound: NC(=S)c1cn(C2OC(CO)C(O)C2O)c2ncnc(N)c12 (stereo not given)
- activity [3]: 59.4%
- activity [4]: 91.2%

Compound: O=[N+]([O-])c1ccc(Cl)c([N+](=O)[O-])c1
- activity [3]: -3.27%
- activity [4]: 54.8%

Compound: C=C1C(C)C2C(Cc3ccccc3)NC(=O)C23OC(=O)/C=C/C(O)CCCC(C)C/C=C/C3C1O (stereo not given)
- inhibition [1]: 104%
- inhibition [2]: 103%

Compound: CC12CCC3C(CCC4(O)CC(O)CCC34C=O)C1(O)CCC2C1=CC(=O)OC1 (stereo not given)
- activity [3]: 82.5%
- activity [4]: 85.2%

Compound: C[C@H]1O[C@@H](OC2CC[C@]3(C=O)[C@H]4CC[C@]5(C)[C@@H](C6=CC(=O)OC6)CC[C@]5(O)[C@@H]4CC[C@]3(O)C2)CC2OC(C)(C)OC21 (stereo not given in full)
- activity [3]: 85.6%
- activity [4]: 92.4%

Compound: CCOC(=O)[C@]12Cc3ccc(C)cc3[C@H]1N(C1CCCCC1)C(=O)c1ccccc12
- activity [3]: 90.7%
- activity [4]: 90.5%

Compound: CC12CCC(O)CC1CCC1C2CCC2(C)C(C3=CC(=O)OC3)C(O)CC12O (stereo not given)
- activity [3]: 80.4%
- activity [4]: 53.5%

Compound: CC(C)(C)n1cc(C(=O)c2ccc3ccccc3c2O)cn1
- activity [3]: 55.8%
- activity [4]: 51%

Compound: CNC(=O)Oc1cccc(-c2cn3cc(Cl)ccc3n2)c1
- activity [3]: 86.8%
- activity [4]: 83%

Compound: ClCCN(CCCl)c1ccc(-n2cnc3c(Cl)ncnc32)cc1
- activity [3]: 96.3%
- activity [4]: 98.2%

Compound: CCCCCCCCCCCCCCCC[N+](C)(C)C
- activity [3]: 96.8%
- activity [4]: 96.8%

Compound: CCOC(=O)[C@]12Cc3cc(Cl)ccc3[C@H]1N(C(C)C)C(=O)c1ccccc12
- activity [3]: 79.3%
- activity [4]: 85.9%

Compound: C=CCn1c(O)c(C(C)=NCc2cc(OC)cc(OC)c2)c(=O)[nH]c1=O
- activity [3]: 79.5%
- activity [4]: 84.8%

Compound: C[C@@H]1O[C@@H](O[C@@H]2C=C3CC[C@@H]4C(CC[C@]5(C)[C@@H](c6ccc(=O)oc6)CC[C@]45O)[C@@]3(C)CC2)[C@H](O)[C@H](O)[C@H]1O (stereo not given in full)
- activity [3]: 82.4%
- activity [4]: 91.5%
